# In PubChem BioAssay:
# Activity calls are given as the source filed them.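 Rule for the calls, unless noted: active = inhibition at or above 50% relative to wild type and mutant plate controls; inactive = inhibition below 50%.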
# Tests used:
# [1] = inhibitors of TNFa-induced NFkB p65 translocation, primary screen, imaging, HUVEC, MLSMR starter and 10KST1 sets (AID 438;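 active = inhibition above 20% together with a positive visual image hit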;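 note: compound added about 3h40 before a 20 min TNFalpha stimulation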;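 for inhibition: signal is the nuclear over cytoplasmic p65 intensity ratio per well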); settings: HUVEC TNFa-induced p65 nuclear translocation; cell count: measured here: nuclei count (cytotoxicity indicator), at 2.08 µM; inhibition: at 2 µM, stronger effect = higher value, 0% TNFa-plus-vehicle, 100% no-TNFa wells
# [2] = inhibitors of mutant huntingtin aggregation, primary screen, imaging, exon1htt(103Q)mCFP cells, high-content imaging (AID 483;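 active = visual image review flags a hit and inhibition of aggregation exceeds 20%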;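 note: compound exposure lasted 3 days before fixation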;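 for nuclei count: percent of the per-plate median nuclei count of sample wells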); settings: exon1htt(103Q)mCFP cell line, aggregate imaging, at 2 µM; inhibition of aggregation: stronger effect = higher value; nuclei count: measured here: cell count, toxicity
# [3] = inhibitors of E-selectin induction by TNFa, primary screen, imaging, HUVEC, immunofluorescence, MLSMR starter and 10KST1 sets (AID 487;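 active = visually confirmed hit in the image check and inhibition above 20%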;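 for inhibition: signal is fraction of cell area covered by stained E-selectin grains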;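 for nuclei count: 100% = median nuclei count of all wells on the same plate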); settings: HUVEC TNFalpha-induced E-selectin immunofluorescence imaging, at 2 µM; inhibition: stronger effect = higher value; nuclei count: measured here: cell number, toxicity
# [4] = DUSP6 inhibitors restoring Erk phosphorylation by chemical complementation, primary imaging in DUSP6-transfected HeLa (AID 609;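 active = compounds giving at least 50% inhibition in the cell-based MKP-3 phosphatase rescue imaging test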;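 for inhibition: phospho-Erk level distribution per well compared with pooled transfected vehicle control wells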); settings: HeLa MKP-3 transfected, phospho-Erk imaging KS statistic, at 10 µM, cells stimulated with TPA for 15 min
# [5] = molecular target: Dual specificity protein phosphatase 6 (Homo sapiens) (UniProt Q16828); assay: as above; settings: HeLa MKP-3 transfected, phospho-Erk imaging KS statistic; at 10 µM; stronger effect = higher value; cells stimulated with TPA for 15 min
# [6] = molecular target: Voltage-gated potassium channel subunit beta-2 (Rattus norvegicus) (UniProt P62483); assay: KvBeta enzyme negative modulators, primary screen, biochemical, NADPH fluorescence (AID 622;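 active = fluorescence slope higher than the sample average by over 3 SD, cut at about -0.22 in these data, passing the limit was not always enough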;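 note: slope of raw intensity against log time taken from 70 to 1610 s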); settings: recombinant KvBeta, 4-cyanobenzaldehyde reduction, at 10 µM, stronger effect = higher value
# [7] = molecular target: Voltage-gated potassium channel subunit beta-2 (Rattus norvegicus) (UniProt P62483); assay: KvBeta positive modulators, primary screen, biochemical, NADPH fluorescence (AID 623;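 active = NADPH fluorescence slope more negative than the mean of all samples by about 3 SD, 99.7% confidence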;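 note: fluorescence intensity change per second fitted from 20 to 320 s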); settings: Recombinant KvBeta, NADPH fluorescence decrease slope, 10 min; at 10 µM; stronger effect = lower value
# [8] = molecular target: Alpha-2C adrenergic receptor (Homo sapiens) (UniProt P18825); assay: modulators of alpha2C/GIRK thallium flux, primary screen, cell-based, HEK293 alpha2C/GIRK1/2 (AID 624;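 active = fluorescence slope after compound addition differing from the mean of all screened samples at 99.7% confidence, in either direction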;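 note: slope of fluorescence ratio to pre-addition baseline per second over 15 to 24 s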); settings: thallium flux BTC fluorescence, at 10 µM, actives lie on both sides
# [9] = molecular target: Muscarinic acetylcholine receptor M4 (Homo sapiens) (UniProt P08173); assay: compounds altering M4/GIRK thallium flux, either direction, primary screen, M4 allosteric agonist project, cell-based, HEK293 M4/GIRK, BTC-AM (AID 625;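 active = fluorescence slope after compound addition differing from the mean of all tested samples at 99.7% confidence, mostly higher but some lower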;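 note: thallium influx through GIRK channels coupled to M4 in HEK293 cells with BTC-AM dye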); settings: at 10 µM, actives lie on both sides
# [10] = inhibitors of larval lipid processing in zebrafish, primary screen, whole organism, PED6 fluorescence, gall bladder and intestine (AID 686;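 active = a full or partial loss of lipid-probe fluorescence in the fish gall bladder, intestine or both, judged by eye; inactive = no fluorescence loss, or compound toxic to the fish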;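 note: larvae 5 to 7 days old with five fish per well; signal comes from phospholipase A2 cleavage of quenched PED6 carried via bile; overnight exposure to compound and PED6 before scoring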); settings: Zebrafish larvae PED6 lipid processing, fluorescence scoring; screened at 20 µM (by protocol)
# [11] = inhibitors of Chlamydomonas gravitaxis, primary screen, whole organism, Chlamydomonas reinhardtii, WT vs cilia-less mutant, absorbance, 96-well (AID 463189); settings: OD600 absorbance, 2 days, at 10 µM, stronger effect = higher value;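 note: 0% = wild type cc124 cells in DMSO and 100% = ciliumless bld1 mutant cells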
# [12] = inhibitors of Sendai virus-induced IRF3 signaling, primary screen, TLR/RLR signaling modifier project, cell-based, Sendai virus stimulus, luciferase, 10K MLSCN set (AID 602276;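 active = inhibition at or above 50% at 10 µM; inactive = inhibition below 50%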;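 note: firefly luciferase from ISG56 promoter only with Renilla not read in this screen; 0% = Sendai virus plus DMSO and 100% = medium plus DMSO without virus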); settings: HEK293 RL24 IRF3 luciferase reporter, at 10 µM, stronger effect = higher value
# [13] = inhibitors of poly I:C-induced TLR3 signaling, primary screen, cell-based, poly I:C stimulus, luciferase, 10K MLSCN set (AID 602277;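 active = inhibition of the reporter signal at or above 50%; inactive = inhibition below 50%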); settings: HEK293-TLR3 RL24 IRF3 luciferase reporter, at 10 µM, stronger effect = higher value
# [14] = measured here: cell density z-score
# [15] = measured here: nuclear c-Myc green intensity z-score
# [16] = measured here: nuclear pErk red intensity z-score, stronger effect = higher value
# Sequence of Alpha-2C adrenergic receptor (Homo sapiens) (P18825 whole entry, looked up): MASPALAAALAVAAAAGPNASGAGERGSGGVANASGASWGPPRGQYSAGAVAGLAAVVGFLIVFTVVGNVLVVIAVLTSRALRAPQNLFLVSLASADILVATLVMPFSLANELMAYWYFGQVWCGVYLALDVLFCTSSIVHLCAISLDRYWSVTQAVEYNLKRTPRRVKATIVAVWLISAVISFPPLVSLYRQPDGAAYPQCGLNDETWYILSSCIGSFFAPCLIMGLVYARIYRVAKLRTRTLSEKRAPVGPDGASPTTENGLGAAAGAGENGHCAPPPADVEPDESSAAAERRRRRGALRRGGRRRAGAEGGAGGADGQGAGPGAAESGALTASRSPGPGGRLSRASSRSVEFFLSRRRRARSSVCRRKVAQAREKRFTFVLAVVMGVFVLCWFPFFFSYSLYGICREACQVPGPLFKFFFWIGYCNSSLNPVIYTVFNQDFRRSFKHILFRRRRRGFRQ
# Sequence of Muscarinic acetylcholine receptor M4 (Homo sapiens) (P08173 whole entry, looked up): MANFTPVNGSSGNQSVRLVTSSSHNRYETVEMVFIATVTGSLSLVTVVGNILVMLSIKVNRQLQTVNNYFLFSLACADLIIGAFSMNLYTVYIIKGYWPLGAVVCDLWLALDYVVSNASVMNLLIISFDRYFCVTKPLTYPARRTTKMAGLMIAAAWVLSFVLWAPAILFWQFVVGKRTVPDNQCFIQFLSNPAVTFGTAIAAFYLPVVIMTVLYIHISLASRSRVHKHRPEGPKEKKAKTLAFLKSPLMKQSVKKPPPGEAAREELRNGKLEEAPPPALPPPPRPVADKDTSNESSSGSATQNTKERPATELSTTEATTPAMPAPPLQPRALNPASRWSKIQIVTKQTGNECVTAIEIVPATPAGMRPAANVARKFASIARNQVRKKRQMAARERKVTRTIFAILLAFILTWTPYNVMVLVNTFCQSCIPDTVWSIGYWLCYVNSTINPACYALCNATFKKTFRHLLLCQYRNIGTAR
# Sequence of Dual specificity protein phosphatase 6 (Homo sapiens) (Q16828 whole entry, looked up): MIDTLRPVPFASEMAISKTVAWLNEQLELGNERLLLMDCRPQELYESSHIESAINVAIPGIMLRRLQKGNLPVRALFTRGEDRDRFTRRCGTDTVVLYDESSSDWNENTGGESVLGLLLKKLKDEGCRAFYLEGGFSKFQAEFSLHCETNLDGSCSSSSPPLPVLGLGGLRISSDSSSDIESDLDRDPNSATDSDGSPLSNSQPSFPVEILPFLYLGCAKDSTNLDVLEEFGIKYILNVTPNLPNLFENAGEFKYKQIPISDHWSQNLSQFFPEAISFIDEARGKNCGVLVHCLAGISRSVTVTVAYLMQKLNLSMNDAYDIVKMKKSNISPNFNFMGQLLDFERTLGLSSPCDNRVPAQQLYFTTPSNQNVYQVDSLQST
# Sequence of Voltage-gated potassium channel subunit beta-2 (Rattus norvegicus) (P62483 whole entry, looked up): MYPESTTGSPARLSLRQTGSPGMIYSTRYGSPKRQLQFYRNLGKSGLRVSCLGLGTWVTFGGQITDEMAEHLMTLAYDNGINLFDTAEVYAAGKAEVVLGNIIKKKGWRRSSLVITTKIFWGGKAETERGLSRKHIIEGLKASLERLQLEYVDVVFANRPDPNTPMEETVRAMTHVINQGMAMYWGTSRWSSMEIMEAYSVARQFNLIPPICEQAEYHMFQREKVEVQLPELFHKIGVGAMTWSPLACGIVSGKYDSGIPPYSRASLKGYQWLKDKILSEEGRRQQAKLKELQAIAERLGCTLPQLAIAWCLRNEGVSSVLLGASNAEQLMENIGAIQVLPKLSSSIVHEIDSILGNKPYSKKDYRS
SMILES,cell count [1],inhibition [1],inhibition of aggregation [2],nuclei count [2],inhibition [3],nuclei count [3],"z-score [4, 14]","z-score [4, 15]","z-score [4, 16]",inhibition [5],fluorescence slope [6],NADPH fluorescence slope [7],slope [8],fluorescence slope [9],outcome [10],inhibition [11],inhibition [12],inhibition [13]
CC(=O)C1=C(NC(=O)c2ccccc2F)C[C@@H]2[C@H]1C2(C)C,511,0.8% (inactive),-2.1% (inactive),99.3%,-94.2% (inactive),126%,0.289,-1.02,0.959,11.9% (inactive),-0.395 (inactive),-7.2e-05 (inactive),0.00586 (inactive),0.00577 (inactive),inactive,13.1% (inactive),-7.48% (inactive),-10.2% (inactive)
Cc1nnc(SCC(=O)N2CCC(C(N)=O)CC2)s1,423,-2.2% (inactive),-4.3% (inactive),87.6%,-80.5% (inactive),137%,-1.3,-0.207,-0.854,-3.95% (inactive),-0.418 (inactive),-3.7e-05 (inactive),0.00689 (inactive),0.00524 (inactive),inactive,29.5% (inactive),7.88% (inactive),7.15% (inactive)
Cc1cc(/C=c2/sc3nc4ccccc4n3c2=O)c(C)n1-c1ccccn1,477,-8.3% (inactive),-17% (inactive),105%,-51.9% (inactive),114%,0.162,1.46,-0.242,1.04% (inactive),-0.436 (inactive),-8.3e-05 (inactive),0.00546 (inactive),0.00476 (inactive),inactive,-7.65% (inactive),58.3% (active),93% (active)
N#CC1=C(N)OC2=C(C(=O)CCC2)C1CCc1ccccc1 (configuration not stated),620,2.3% (inactive),21% (inactive),110%,-94.4% (inactive),110%,1.04,-0.525,-0.374,2.92% (inactive),-0.527 (inactive),-1.3e-05 (inactive),0.00639 (inactive),0.00745 (inactive),inactive,33.2% (inactive),7.7% (inactive),15.7% (inactive)
Cc1ccc(SCc2[nH]nc3c2C(c2ccc(C)o2)C(C#N)=C(N)O3)cc1 (configuration not stated),571,-2.5% (inactive),15.4% (inactive),62.4%,-2.7% (inactive),91.7%,-2.32,1.82,1.99,24% (inactive),-0.515 (inactive),-5.6e-05 (inactive),0.0059 (inactive),0.00561 (inactive),inactive,25.7% (inactive),-13.7% (inactive),-11.1% (inactive)
CCN(CC)CCCN1C(=O)C(=O)/C(=C(/O)c2ccccc2)C1c1ccccn1 (configuration not stated),528,-5.4% (inactive),5.1% (inactive),104%,-45% (inactive),121%,0.55,-1.39,-0.0355,7.7% (inactive),-0.473 (inactive),-3.7e-05 (inactive),0.00741 (inactive),0.00518 (inactive),inactive,8.25% (inactive),2.69% (inactive),1.93% (inactive)
Cc1nc(Sc2cccn2C)c(C(F)(F)F)c(=O)[nH]1,556,-4.5% (inactive),4.3% (inactive),96.7%,-64.1% (inactive),108%,-1.97,0.557,2.32,1.9e-07% (inactive),-0.447 (inactive),-2.3e-05 (inactive),0.00534 (inactive),0.00695 (inactive),inactive,12.2% (inactive),13.1% (inactive),3.1% (inactive)
CCN(CC)CCN1C(=O)C(O)=C(C(=O)c2cccs2)C1c1ccccn1 (configuration not stated),503,1.8% (inactive),-4.1% (inactive),102%,-7.4% (inactive),120%,-0.956,0.653,-1.67,-0.608% (inactive),-0.468 (inactive),-0.000108 (inactive),0.00594 (inactive),0.0052 (inactive),inactive,-9.88% (inactive),4.53% (inactive),12% (inactive)
Cc1c(NC(=O)c2coc(=O)c(Br)c2)c(=O)n(-c2ccccc2)n1C,620,1.7% (inactive),3.9% (inactive),101%,4% (inactive),113%,-0.496,0.153,-1.2,20.3% (inactive),-0.46 (inactive),-2.1e-05 (inactive),0.0067 (inactive),0.00586 (inactive),inactive,14% (inactive),-5.82% (inactive),56.8% (active)
N#CCc1nc2c3c4c(sc3ncn2n1)CCCC4,436,-7.3% (inactive),-155% (inactive),1.9%,-12.1% (inactive),130%,0.106,1.08,0.152,5.95% (inactive),-0.413 (inactive),-4.9e-05 (inactive),0.00471 (inactive),0.00496 (inactive),inactive,0.738% (inactive),5.18% (inactive),-26.2% (inactive)
CCN(CC)CCCN1C(=O)C(=O)/C(=C(/O)c2ccc(C)cc2)C1c1ccccn1 (configuration not stated),546,-2.6% (inactive),21% (inactive),134%,-85.1% (inactive),144%,0.34,-0.315,-0.132,-2.29% (inactive),-0.45 (inactive),-3.6e-05 (inactive),0.0052 (inactive),0.00497 (inactive),inactive,-0.742% (inactive),-25.3% (inactive),-18.7% (inactive)
N#CC1(c2ccccc2)CCC(=NO)CC1 (configuration not stated),685,-0.6% (inactive),-8% (inactive),102%,8.8% (inactive),86.8%,-0.0727,1.42,-0.351,-13.3% (inactive),-0.461 (inactive),-4.5e-05 (inactive),0.00512 (inactive),0.00503 (inactive),inactive,-5.88% (inactive),10.2% (inactive),20.6% (inactive)
CCc1cc2c(=O)c(-c3nc4ccccc4[nH]3)coc2cc1OC(=O)N1CCOCC1,666,-4.8% (inactive),-15.2% (inactive),126%,-44.8% (inactive),149%,0.051,0.477,-0.475,-9.53% (inactive),-0.483 (inactive),-3e-05 (inactive),0.00512 (inactive),0.00565 (inactive),inactive,-11.5% (inactive),-4.36% (inactive),-9.08% (inactive)
CC(C)CNC(=O)c1c(N)n(/N=C/c2ccccn2)c2nc3ccccc3nc12,533,-2.3% (inactive),-1.4% (inactive),105%,-33.4% (inactive),129%,1.46,-0.805,-0.75,4.37% (inactive),-0.43 (inactive),-3.5e-05 (inactive),0.00506 (inactive),0.0059 (inactive),inactive,31.2% (inactive),-0.468% (inactive),-13.1% (inactive)
C=CCSc1nnc2n(CCc3ccccc3)c(=O)c3c4c(sc3n12)COC(C)(C)C4,492,-1.7% (inactive),3.5% (inactive),115%,-100% (inactive),135%,1.51,-1.62,-0.504,9.91% (inactive),-0.35 (inactive),-1.2e-05 (inactive),0.00563 (inactive),0.0058 (inactive),inactive,28.7% (inactive),0.226% (inactive),-17.3% (inactive)
CC(=O)Nc1ccc(-c2cc3ccccc3o2)cc1,572,-3.8% (inactive),-5.2% (inactive),112%,11% (inactive),138%,-0.412,2.18,0.0674,-0.233% (inactive),-0.468 (inactive),-0.00011 (inactive),0.00496 (inactive),0.00556 (inactive),inactive,17.4% (inactive),-24.7% (inactive),-112% (inactive)
CNC(=O)CC(C(=O)O)c1ccc(OC(C)C)cc1 (configuration not stated),649,-0.5% (inactive),26.1% (inactive),89.4%,21.1% (inactive),125%,-0.892,0.826,1.07,-2.09% (inactive),-0.454 (inactive),-4e-05 (inactive),0.00593 (inactive),0.00492 (inactive),inactive,2.81% (inactive),12.9% (inactive),19.4% (inactive)
CC(=N\O)/C(CN(C)C)=N/O,593,-2.4% (inactive),-2.9% (inactive),86.5%,-11.6% (inactive),131%,0.774,-0.0101,-0.876,-0.233% (inactive),-0.49 (inactive),-6.9e-05 (inactive),0.0061 (inactive),0.00548 (inactive),inactive,-6.2% (inactive),-13.1% (inactive),1.97% (inactive)
COc1cccc(NC(=O)CC2SC(=Nc3ccccc3)NC2=O)c1 (configuration not stated),593,2.2% (inactive),32.9% (inactive),84.1%,-29.5% (inactive),132%,-0.312,-0.394,0.335,9.91% (inactive),-0.37 (inactive),-1.5e-05 (inactive),0.00453 (inactive),0.00596 (inactive),inactive,32.2% (inactive),-8.37% (inactive),97.6% (active)
